# This is part of a sample that, as a whole, favours compounds with a hit. Of some 79,000 tested, about 15% had one in any assay. Unmarked numbers belong to inactive results. Activity calls are given as the source filed them. Rule as the data show it: active = growth inhibition above about 70%; inactive = the rest. Where a SMILES comes first, the peptide text is derived from it. The star is where a group is joined. Cbz = O=C(OCc1ccccc1)*; NHNH2 = NN*
# Assays:
# [1] = NCI Yeast Anticancer Drug Screen. Data for the rad50 strain (AID 155);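 also: 0% = growth of vehicle-only cultures of the same strain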; conditions: S. cerevisiae rad50 strain growth inhibition; at 50.0 µM; active compounds read high
# Summary of the method: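 Relative growth inhibition (compound vs vehicle) was measured in yeast with a defined repair-gene alteration.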
# [2] = NCI Yeast Anticancer Drug Screen. Data for the mec2-1 strain (AID 157); conditions: S. cerevisiae mec2-1 strain, at 50.0 µM, active compounds read high
# Summary of the method: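 Mutant yeast (mec2-1) grown with compound; growth inhibition relative to vehicle control reported.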
# [3] = NCI Yeast Anticancer Drug Screen. Data for the sgs1 mgt1 strain (AID 161);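 also: 0% = growth of cultures given vehicle only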; conditions: S. cerevisiae sgs1 mgt1 strain, at 50.0 µM, active compounds read high
# Summary of the method: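 Percent growth inhibition was derived by comparing compound-exposed mutant yeast with vehicle-exposed cultures. The strain carries alterations in DNA damage repair.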
# [4] = NCI Yeast Anticancer Drug Screen. Data for the cln2 rad14 strain (AID 165);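 also: 0% = growth equal to vehicle treated cultures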; conditions: S. cerevisiae cln2 rad14 strain, at 50.0 µM, active compounds read high
# Summary of the method: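 Readout is yeast growth inhibition versus vehicle-treated controls, using a strain with cln2 and rad14 alterations exposed to compound.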
# [5] = NCI Yeast Anticancer Drug Screen. Data for the bub3 strain (AID 167); conditions: S. cerevisiae bub3 mutant strain, at 50.0 µM, active compounds read high
# Summary of the method: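 Screening used yeast with an engineered genetic alteration affecting cell cycle control. Compound-exposed cultures were compared with vehicle cultures, and reduced growth was taken as inhibition.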
# [6] = NCI Yeast Anticancer Drug Screen. Data for the mlh1 rad18 strain (AID 175); conditions: S. cerevisiae mlh1 rad18 strain growth inhibition; at 50.0 µM; active compounds read high
# Summary of the method: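 Genetically defined yeast (DNA repair-deficient) exposed to compounds; growth inhibition determined relative to vehicle.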
Compound,growth inhibition [1],growth inhibition [2],growth inhibition [3],growth inhibition [4],growth inhibition [5],growth inhibition [6]
CCOCCNCc1ccc(Cl)cc1Cl,4%,-1.45%,-5%,2.85%,7.8%,-9.7%
COC1C(O)=C2C(=O)OC(C)(O)/C=C/C=C\C=C/C=C/C(c3ccccc3)NC(=O)/C=C/C=C/C=C/C=C/C2(C)C1O (stereo not drawn),-1.7%,-14.1%,3.3%,3.55%,-9.3%,4.5%
COc1ccc(CC2OCCC3c4ccccc4NC23)cc1OC (stereo not drawn),-3.2%,-3.5%,0.7%,-10.2%,3%,-2.05%
N#CC(=C1CCCCC1)c1ccccc1,-14.1%,-21.2%,-21.6%,-5.75%,-15.9%,-27.1%
CC(=O)c1ccc2c(Br)ccc3c2c1CC3,12.3%,10.3%,4.25%,10.4%,16.1%,9.55%
Cc1ccc(S(=O)(=O)NC(=O)N(Cc2ccccc2)C(C)(C)C)cc1,3.4%,20.4%,16.1%,-0.15%,14.2%,16.9%
CCNC(=O)OCCN(CCOC(=O)NCC)CCc1ccccc1,8.7%,9.15%,15.5%,-7.75%,-17.4%,6.3%
CCCCCC[N+]12CC=C3COC(=O)C(C)(O)C(C)(O)C(C)C(=O)OC(CC1)C32 (stereo not drawn),0.7%,-6.15%,-0.25%,13.7%,-3.35%,7.85%
CC(C)CC(NC(=O)CN)C(=O)O (stereo not drawn),-1.85%,2.4%,-1.1%,-7.2%,-6%,-0.85%
CCOC(=O)C(NC(=O)CC)(Nc1ccc(S(=O)(=O)Nc2onc(C)c2C)cc1)C(F)(F)F (stereo not drawn),-6.35%,-15.4%,-8.85%,15.6%,-6.4%,-17.4%
O=C(CCC(=O)Nc1ccccc1[N+](=O)[O-])CC(=O)c1ccc(Br)cc1,4.85%,7.75%,-2.95%,9.3%,-13.1%,6.15%
COC(=O)Nc1cn2nc(C)sc2n1,-17.4%,11.4%,-10.1%,-16.1%,2.6%,-6.95%
CCOC(C#CC(=O)C(C)C)OCC,-17.2%,3.15%,0.85%,2.25%,27.4%,19.4%
CC1=Nc2c([nH]c(=S)[nH]c2=O)NC(c2c(Cl)cccc2Cl)C1 (stereo not drawn),3.9%,11.6%,14.2%,-4.5%,-4.5%,34.6%
CNc1ncnc2c1c(C(N)=S)cn2C1OC(CO)C(O)C1O (stereo not drawn),0.1%,-22.7%,-13.7%,2.2%,0.95%,12.5%
CCSC(=S)S(=O)(=O)c1ccc(C)cc1,90.4% (active),93.1% (active),89.5% (active),90.5% (active),84.2% (active),92.3% (active)
N#CC(C#N)=C(N)/C(C#N)=C/c1ccc(O)c(O)c1,-14.2%,-4.9%,-5.25%,3.7%,2.4%,6.85%
C=C1C(=O)O[C@@H]2[C@H]3[C@H](C)C(=O)C=C[C@]3(C)CC[C@@H]12,21.3%,-24.9%,39%,13.4%,8.95%,-23.6%
CCCCC(CC)(CO)CO,11.2%,3.95%,5.35%,1.05%,-4.55%,16.6%

Compound,growth inhibition [1],growth inhibition [2],growth inhibition [3],growth inhibition [4],growth inhibition [5],growth inhibition [6]
Oc1ccc(Cl)c(O)c1,30.1%,-0.55%,-3.65%,0.9%,-6%,21.7%
CCc1onc(-c2noc(CC)c2C)c1C,-5.35%,6.5%,0.25%,-9.35%,-1.5%,12.3%
Nc1ncnc2nc(N=Nc3ccc(S(=O)(=O)O)cc3)[nH]c12,4.25%,-21.1%,-1.2%,-23.4%,-6.35%,-6.75%
CC(O)C(NC(=O)Nc1ncnc2nc[nH]c12)C(=O)O (stereo not drawn),8.8%,4.3%,-2%,7.75%,-14.2%,16.9%
CCOC(=O)NC(=O)c1cn(CC(=O)NCC(=O)NCC(=O)N2CCN(CCn3c(C)nc(C(N)=O)c3N)CC2)c(=O)[nH]c1=O,12.8%,8.9%,5.25%,-18.8%,2.75%,-4.85%
COC(=O)CC(NC(=O)OCc1ccccc1)C(=O)NC(CC(=O)OC)C(=O)NC(CC(=O)OC)C(=O)NC(CC(=O)OC)C(=O)NC(CC(=O)OC)C(=O)NC(CC(=O)OC)C(=O)NN (stereo not drawn) (Cbz-D(OMe)D(OMe)D(OMe)D(OMe)D(OMe)D(OMe)-NHNH2; configuration not given here),-18.6%,-16.9%,-24.6%,20.6%,25.7%,-18.5%
CC(=O)OC1CCC2(C)C(CCC3C2CC(OC(C)=O)C2(C)C(C(C)CCC(c4ccccc4)c4ccccc4)CCC32)C1 (stereo not drawn),9.1%,-20.4%,1.1%,14.9%,0.15%,-1.55%
COc1ccc2oc(=O)c(-c3csc(-c4ccccc4)n3)cc2c1,13.6%,5.85%,-5.5%,1.25%,-24.4%,-45.2%
Cc1cc(NC(=O)NC(=O)c2ccccc2NC(=O)CN)ccc1Oc1ncc(Br)cn1,6%,-13.8%,40.3%,11.4%,15.1%,-43.5%
CCCCCCCCCCCCCCCC[N+](C)(C)CCN=[N+]=[N-],99.4% (active),99.7% (active),99.7% (active),99.2% (active),99.5% (active),99.5% (active)
COc1ccc(OC)c2c3c([nH]c12)C(=O)Nc1nc(N)nc(N)c1C3,42.9%,19.9%,30.4%,21.8%,31.9%,40.5%
Cc1occc1C(=S)Nc1ccc(Cl)c(C(=O)OC2CCCC2)c1,40.1%,21.2%,35%,60.5%,46.4%,29.6%
Cc1ccc(-n2c(O)c(N=Nc3ccccc3)c(=O)n(-c3ccccc3)c2=S)cc1,20.1%,-15.7%,51.4%,-30.7%,-9.2%,-9.85%
O=C(/C=N/O)Nc1ccccc1I,3.95%,-9.95%,20.4%,16.6%,18.1%,-3.5%
COc1ccc(/C=N\N2CN(C(CC(N)=O)C(=O)O)C(O)(CCl)N=C2N)cc1OC (stereo not drawn),9.1%,-6.9%,3.1%,-5.65%,6.8%,-0.1%
CC(=O)CC(=O)Nc1ccc(C(=O)O)c(O)c1,-14.2%,-18.9%,8.4%,-1.45%,32.1%,-1%
COc1cc2c(cc1OC)C(=O)C1(C2)[C@H](c2ccccc2)C2C(=O)c3cc(OC)c(OC)cc3C2[C@H]1c1ccccc1 (stereo partly drawn),-2.5%,3.25%,29.9%,17.6%,46%,23.1%
N#C/C(=N\NC(=O)c1ccccc1Cl)c1ccccc1Cl,89.5% (active),79.3% (active),83% (active),82.2% (active),67.3%,77.8% (active)
S=C1CC(c2ccccc2)Sc2cc(Cl)ccc2N1 (stereo not drawn),-15.5%,-4.35%,4.9%,15.6%,-2.45%,-2.95%

# From PubChem BioAssay (NCI)
